dFosB act – activators of delta FosB homodimer, primary screen, biochemical, fluorescence polarization, TAMRA-CDK5 oligo, single point; Protein FosB (Mus musculus), P13346; purified delta FosB; percent of positive-control signal above neutral wells; activation, % at 25 µM; actives 0.99% (n = 340,000); AID 493131, 2011;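 active means mean activation above about 17%, with every replicate also reaching it, limit read from the data, passing the limit was not always enough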
CDK5 inh – inhibitors of human CDK5/p35 kinase, primary screen, biochemical, single concentration | Cyclin-dependent kinase 5 (Homo sapiens) + Cyclin-dependent kinase 5 activator 1 (Homo … | Recombinant CDK5/p35, ADP-Glo luminescence, 60 min | inhibition, % at 10 µM | actives 0.01% (n = 330,000) | AID 488839, 2010;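 active means highest replicate inhibition of at least 50% and at least 75% of replicates reaching 50%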
esBAF inh – Bmi1 luciferase reporter increase in mESCs, primary screen, esBAF inhibitor project, mouse ES cells, Bmi1 luciferase knock-in, single point. 24 h; 100% = twice the neutral-well signal. reporter increase, % at 12.5 µM. actives 2% (n = 350,000); in the data active means activation above about 40%;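 further: a rise in the Bmi1 reporter signal indicates esBAF inhibition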
SMARCA2 act – SMARCA2 (BRM) function activators, primary screen, cell-based, luminescence, high throughput; MG213 cells, MMTV-luciferase reporter, dexamethasone, overnight; activation, % at 9.1 µM; actives 1% (n = 370,000); AID 652017, 2013; in the data active means activation above about 7.8%
Dyrk1A ADPGlo – rat Dyrk1A kinase inhibitors, primary screen, biochemical, single point, plate reader; ADP-Glo luminescence, NFATc1 peptide; inhibition, % at 12.5 µM; actives 0.43% (n = 310,000); in the data active means inhibition above about 50%
Rtt109 Vps75 – inhibitors of C. albicans Rtt109/Vps75 HAT, primary screen, biochemical, ThioGlo CoA-SH fluorescence, plate reader; Histone acetyltransferase RTT109 (Candida albicans (strain SC5314 / ATCC MYA-2876)), …; purified Rtt109/Vps75, 4 h; inhibition, % at 34.9 µM; actives 0.16% (n = 330,000); AID 540336, 2011;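 active means inhibition of at least 50% in every replicate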
SMARCA2 act conf – SMARCA2 (BRM) function activators, confirmation, cell-based, luminescence, triplicate | actives 30% (n = 3,500) | shares compounds with SMARCA2 act | activation, % at 9.1 µM | MG213 cells, MMTV-luciferase with dexamethasone, overnight; MG213 cells expressing E1A, Rb sequestered; DMSO wells 0%, reference activator 100%;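 active means activation above its plate's cutoff, the mean activation of tested wells plus 3 SD, cut at about 7.9% in these data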
VP16 Luc act – GAL4-VP16 luciferase reporter activation, counter-screen for SMARCA2 (BRM) activator project, cell-based, pG5luc, luminescence, high throughput; AID 686939, 2013; HEK293 GAL4-VP16 pG5luc reporter; scaled: DMSO wells 0%, SAHA wells 100%; actives 41% (n = 3,500); activation, % at 9.1 µM; shares compounds with SMARCA2 act;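 active means activation above the solvent-only control well mean plus 3 SD, averaged across control plates, cut at about 5.2% in these data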
Hits are given with their value; 0 = inactive; - = no result given; ! = not confirmed by another sample. Rows were chosen to be rich in hits. Some 3.2% of all compounds tested hit in one or more screens of this group.

SMILES	dFosB act	CDK5 inh	esBAF inh	SMARCA2 act	Dyrk1A ADPGlo	Rtt109 Vps75	SMARCA2 act conf	VP16 Luc act
CC(C)NC(=O)N[C@@H]1CC[C@H](CCN)O[C@H]1CO	-	-	0	-	-	-	-	-
C(=C\c1nc(N2CCCCCC2)c2ccccc2n1)/c1ccccc1	0	0	-	9.3	0	0	0	0
O=C(NCC1CCCO1)Nc1cc(Cl)cc(Cl)c1 (configuration not stated)	0	0	-	0	0	-	-	-
O=c1c2[nH]c3cccc(Cl)c3c2ncn1CC1CCCO1 (configuration not stated)	0	0	-	8.2	0	0	0	0
CN(C)C(=O)[C@H]1[C@H](CO)[C@H]2Cn3c(ccc(-c4ccncc4)c3=O)[C@@H]1N2CC1CC1	-	-	0	-	-	-	-	-
COc1cc(-c2ccc(=O)[nH]n2)ccc1OC(F)F	0	0	0	8.1	0	0	15	0
COc1ccc(S(=O)(=O)NCc2cccnc2)cc1C(=O)N1CCCCC1	0	0	0	9.8	0	0	0	0
COCC(=O)N(C)C[C@H]1Oc2cc(-c3cccnc3)ccc2S(=O)(=O)N([C@@H](C)CO)C[C@H]1C	-	-	0	-	-	-	-	-
Oc1ccccc1C=Nc1ccccc1-c1nc2ccccc2[nH]1	0	0	-	8.3	0	-	0	11
Nc1cc(C(=O)O)c(N)c2c1C(=O)c1ccccc1C2=O	0	0	-	-	0	0	-	-
CCC(=O)Nc1ccc2c(c1)OC[C@@H](C)N(Cc1ccncc1)C[C@@H](C)[C@H](OC)CN(C)C2=O	-	-	0	-	-	-	-	-
COc1ccc(NC(=O)C[C@H]2C(=O)N(C3CCCCC3)C[C@@H]2CSC)cc1	-	-	0	8.3	-	-	0	0
CCCNC(=O)Nc1ccc2c(c1)C(=O)N(C)C[C@H](OC)[C@@H](C)CN(C(=O)C1CCCCC1)[C@H](C)CO2	-	-	0	-	-	-	-	-
Cc1ccc(NC(=S)N/C(=N/S(=O)(=O)c2ccccc2)c2ccccc2)cc1	0	0	54.9	9.7!	0	0	0	5.8
C/C=C/c1ccc2c(c1)O[C@@H](CN(C)C(=O)c1cnccn1)[C@H](C)CN([C@@H](C)CO)S2(=O)=O	-	-	0	-	-	-	-	-
Cc1cnc(C(=O)Nc2nnc(C3CC3)s2)cn1	0	0	0	8.8	0	0	0	0
CCN(CC)c1ccc(C=N/C(C#N)=C(\N)C#N)cc1	0	0	0	8.8	0	0	0	7.5
O=C(N/N=C/c1ccco1)Nc1ccccc1	0	0	0	10	0	0	0	14
COc1ccc(C2C(C#N)=C(N)N(c3cccnc3)C3=C2C(=O)CC(C)(C)C3)cc1OC (configuration not stated)	0	0	-	9.2	-	0	0	0
COc1ccc(C2=Nn3c(nnc3-c3ccncc3)SC2)cc1OC	88	0	0	8.6	0	0	0	0
COc1ccc(-c2nnc(SCC(=O)Nc3ccccc3OC)o2)cc1	0	0	0	0	0	0	-	-
F[B-](F)(F)COCc1ccccc1Br	0	0	0	0	0	0	-	-
